This is a sample that favours compounds with a hit; in the whole collection about 3.9% have one here.
SKKanGAS inh: S. pyogenes SKKanGAS growth inhibitors in kanamycin, primary screen, streptokinase expression inhibitor project, SKKanGAS strain, BacTiter-Glo luminescence; inhibition, % at 7.5 µM; hit rate 1.3% among 300,000; 6 h;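 active means mean replicate score, as percent of positive control median, at least 50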;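 further: strain carries kanamycin resistance gene driven by streptokinase promoter and grows in 40 µg/ml kanamycin; loss of luminescence reflects streptokinase promoter inhibition or plain growth inhibition; 0% = median of DMSO wells and 100% = positive control at its reference dose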
PHOSPHO1 block: PubChem AID 1565; Phosphoethanolamine/phosphocholine phosphatase (Homo sapiens), Q8TCT1; recombinant PHOSPHO1, absorbance phosphatase assay; inhibition, % at 13.3 µM; hit rate 1.1% among 290,000; in the data active means inhibition above about 60%
Target sequence (Q8TCT1 whole entry, looked up): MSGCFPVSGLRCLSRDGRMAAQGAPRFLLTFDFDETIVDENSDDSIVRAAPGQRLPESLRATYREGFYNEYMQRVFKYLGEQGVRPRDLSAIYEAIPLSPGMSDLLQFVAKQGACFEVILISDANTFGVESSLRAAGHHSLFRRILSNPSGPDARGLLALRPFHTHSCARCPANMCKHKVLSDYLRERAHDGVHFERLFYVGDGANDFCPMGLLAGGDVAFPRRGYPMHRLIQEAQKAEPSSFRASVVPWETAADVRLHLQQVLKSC
Rtt109 HAT inh: inhibitors of C. albicans Rtt109/Vps75 HAT, primary screen, biochemical, ThioGlo CoA-SH fluorescence, plate reader; Histone acetyltransferase RTT109 (Candida albicans (strain SC5314 / ATCC MYA-2876)), …; purified Rtt109/Vps75, 4 h; inhibition, % at 34.9 µM; hit rate 0.16% among 330,000; AID 540336, 2011;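 active means inhibition of at least 50% in every replicate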
Target sequence (Q5AAJ8 whole entry, looked up): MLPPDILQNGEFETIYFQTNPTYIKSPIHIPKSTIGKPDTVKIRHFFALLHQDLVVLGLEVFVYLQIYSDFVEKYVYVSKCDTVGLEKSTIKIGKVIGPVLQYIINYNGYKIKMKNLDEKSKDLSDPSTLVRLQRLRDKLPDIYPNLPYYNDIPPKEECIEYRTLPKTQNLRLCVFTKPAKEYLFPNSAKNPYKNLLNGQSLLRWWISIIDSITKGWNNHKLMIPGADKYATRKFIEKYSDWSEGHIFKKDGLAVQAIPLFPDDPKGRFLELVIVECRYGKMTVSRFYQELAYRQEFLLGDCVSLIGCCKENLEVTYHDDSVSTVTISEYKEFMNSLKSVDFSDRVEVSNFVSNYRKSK
WT yeast gro inh: growth inhibition of WT strain, primary screen, mitochondrial fusion inhibitor project, WT and mutant strains, chemical genetic. mitochondrial fusion phenotypic screen. inhibition, % at 10 µM. hit rate 2.1% among 190,000. AID 1362, 2008; in the data active means inhibition above about 58%; tested in S. cerevisiae
TPT1 inh: Candida albicans TPT1 enzyme inhibitors, primary screen, biochemical, fluorescence polarization. tRNA 2'-phosphotransferase TPT1 (Candida albicans SC5314). recombinant caTPT1, FP RNA substrate dephosphorylation. inhibition, % at 5 µM. hit rate 0.81% among 300,000;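 active means inhibition above the mean of all tested compounds plus 3 SD, set per screening campaign, cut at about 24% in these data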;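 further: plate controls were DMSO alone for no effect and ferristatin control at 100 nM for full effect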
Platelet DG rel: inhibitors of platelet dense granule secretion, primary screen, cell-based, MLPCN, human platelets. human platelet-rich plasma, SFLLRN dense granule ATP release, luminescence. inhibition, %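 (compounds screened at 7.5 µM in platelet-rich plasma)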. hit rate 0.22% among 300,000;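 active means mean replicate score, as percent of positive control, at or above 50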
An asterisk follows results filed as active.

`CC(C)CN(C(=O)Cn1ccccc1=O)C1CCS(=O)(=O)C1` (centres undefined) gave Rtt109 HAT inh 4.
For CC1=Nc2nc(N3CCCCCC3)c(C#N)c3c4c(nc(c23)N1)N(c1ccc2ccccc2c1)C(=O)C4 the results were SKKanGAS inh 19, Rtt109 HAT inh -8, TPT1 inh 5 and Platelet DG rel -2.
For CCOC(=O)C1=C(COCCN)NC(C)=C(C(=O)OC)C1c1ccccc1Cl (centres undefined) the results were SKKanGAS inh 2, Rtt109 HAT inh -14, TPT1 inh -2 and Platelet DG rel -3.
Screening CC(C)(C)C1CCc2sc(-c3nnc(CCl)o3)cc2C1 (centres undefined) returned SKKanGAS inh 12, PHOSPHO1 block 27, Rtt109 HAT inh 1, WT yeast gro inh 68*, TPT1 inh 0 and Platelet DG rel 2.
`Cc1ccccc1N=Nc1c(C)[nH]n(C(N)=S)c1=O` gave SKKanGAS inh 0, PHOSPHO1 block 3, Rtt109 HAT inh -7, WT yeast gro inh 61*, TPT1 inh 2 and Platelet DG rel 4.
Screening CCCn1c(NC(=O)c2cccc(S(=O)(=O)N3CCCC3)c2)nc2ccccc21 returned SKKanGAS inh 64*, PHOSPHO1 block -19, Rtt109 HAT inh 17, WT yeast gro inh 11, TPT1 inh 3 and Platelet DG rel -8.
Screening COC(=O)c1cc2occc2n1Cc1c(F)cccc1Cl returned PHOSPHO1 block 38 and WT yeast gro inh 6.
Screening CCN(CC(=O)NCc1ccc(F)cc1)C(=O)/C=C/c1cc(OC)ccc1OC returned SKKanGAS inh -4, PHOSPHO1 block 35, Rtt109 HAT inh -217 and Platelet DG rel 5.
NC(=O)C1CCN(S(=O)(=O)c2cc3c4c(c2)CCN4C(=O)CC3)CC1 was read as SKKanGAS inh -3, Rtt109 HAT inh 3, TPT1 inh -4 and Platelet DG rel 0.
Cc1ccccc1N1CCN(S(=O)(=O)c2nnc(NC(=O)c3ccc(F)cc3)s2)CC1 was read as SKKanGAS inh 34, PHOSPHO1 block 12, Rtt109 HAT inh -11, TPT1 inh 1 and Platelet DG rel 6.
Screening COc1cc(NC(=O)c2cc3nc(-c4ccccc4)cc(-c4ccccc4)n3n2)cc(OC)c1OC returned SKKanGAS inh 54*, PHOSPHO1 block 23, WT yeast gro inh 25, TPT1 inh 2 and Platelet DG rel -6.
`COc1ccccc1/C=C/C=N/n1c(-c2ccccc2)n[nH]c1=S` gave SKKanGAS inh -1, PHOSPHO1 block 99*, Rtt109 HAT inh 3, TPT1 inh 4 and Platelet DG rel 0.
COc1ccccc1Cn1c(=S)[nH]c2cc(C(=O)N3CCN(c4ccccc4OC)CC3)ccc2c1=O was read as SKKanGAS inh -19, PHOSPHO1 block 23, Rtt109 HAT inh -13, TPT1 inh 3 and Platelet DG rel 10.
`COc1ccccc1N(C)S(=O)(=O)c1ccc(C(=O)N2CCCC(C(F)(F)F)C2)cc1` (centres undefined) gave SKKanGAS inh 5, Rtt109 HAT inh inconclusive, TPT1 inh -3 and Platelet DG rel 5.
Screening CCCCc1ccc(NC(=O)CSc2nnc(C)c(=O)n2N)cc1 returned SKKanGAS inh 0, PHOSPHO1 block 63*, Rtt109 HAT inh 2, TPT1 inh -3 and Platelet DG rel -19.
`COc1cc(N=c2c([N+](=O)[O-])nn(-c3ccc4c(c3)OCCO4)n2O)cc(OC)c1` gave SKKanGAS inh 73*, PHOSPHO1 block 1, Rtt109 HAT inh -3, WT yeast gro inh 8, TPT1 inh 1 and Platelet DG rel -2.
`COc1cc2[nH]c(C(=O)N3CCN(c4ccccc4F)CC3)cc2c(OC)c1OC` gave SKKanGAS inh -2, PHOSPHO1 block 26, Rtt109 HAT inh -3, TPT1 inh -3 and Platelet DG rel 3.
CS(=O)(=O)Nc1ccc(C2=NN(C(=O)C3CCCCC3)C(c3cccs3)C2)cc1 (centres undefined) was read as SKKanGAS inh 83*, PHOSPHO1 block 7, Rtt109 HAT inh 6, WT yeast gro inh 28, TPT1 inh 1 and Platelet DG rel -3.
Screening COCCN(C(=O)COC(=O)Cc1c[nH]c2ccccc12)c1c(N)n(Cc2ccccc2)c(=O)[nH]c1=O returned SKKanGAS inh 18, Rtt109 HAT inh -1, TPT1 inh 3 and Platelet DG rel -1.
Screening Cc1sc2nc(CSc3ccccc3)nc(N3CCC(C(N)=O)CC3)c2c1C returned SKKanGAS inh 0, PHOSPHO1 block 28, Rtt109 HAT inh -9, WT yeast gro inh 25, TPT1 inh -3 and Platelet DG rel -36.
`O=c1c2c(nc(NCCO)n1CC1CCCCC1)-c1ccccc1CC21CCCC1` gave SKKanGAS inh 87*, PHOSPHO1 block 20, Rtt109 HAT inh -4, WT yeast gro inh 69*, TPT1 inh -7 and Platelet DG rel 0.
For COc1cc(/C=N\Nc2nc3ccccc3[nH]2)cc(OC)c1OC the results were SKKanGAS inh 94*, PHOSPHO1 block 60, Rtt109 HAT inh 11, WT yeast gro inh 48, TPT1 inh -2 and Platelet DG rel -2.
Screening CN1CCN(C2=Cc3ccccc3Sc3cc(F)c(Cl)cc32)CC1 returned SKKanGAS inh 42, PHOSPHO1 block -6, Rtt109 HAT inh 2, WT yeast gro inh 98*, TPT1 inh -4 and Platelet DG rel 4.
Screening N#CC1=C2SCN(Cc3ccccc3)CN2C(=O)CC1c1ccccc1F (centres undefined) returned SKKanGAS inh -4, PHOSPHO1 block 83*, Rtt109 HAT inh 16, WT yeast gro inh 11, TPT1 inh 1 and Platelet DG rel -6.
Screening Cc1c(CCC(=O)O)c(=O)oc2cc3occ(-c4ccc(Br)cc4)c3cc12 returned SKKanGAS inh 77*, PHOSPHO1 block 42, Rtt109 HAT inh -2, TPT1 inh 0 and Platelet DG rel -7.
COC(=O)c1cc(S(=O)(=O)N2CCN(C(=O)c3ccco3)CC2)cn1C was read as SKKanGAS inh 0, PHOSPHO1 block 23, Rtt109 HAT inh -11, TPT1 inh 3 and Platelet DG rel 8.
For COC(=O)C1=C(C)N=C2SC(C#N)=C(N)N2C1c1ccc(OC)cc1 (centres undefined) the results were SKKanGAS inh 6, PHOSPHO1 block 38, Rtt109 HAT inh 0, WT yeast gro inh -20, TPT1 inh 5 and Platelet DG rel -4.
`CC1Cc2cc(S(=O)(=O)N3CCC(C(=O)N(C)Cc4ccco4)CC3)ccc2N1C(=O)C1CCC1` (centres undefined) gave SKKanGAS inh -6, PHOSPHO1 block 22, Rtt109 HAT inh 50*, TPT1 inh -1 and Platelet DG rel 12.
Screening O=C(Nc1ccc(-c2csc(Nc3ccc(Cl)cc3)n2)cc1)c1cc([N+](=O)[O-])cc(C(F)(F)F)c1 returned SKKanGAS inh 75*, PHOSPHO1 block 31, Rtt109 HAT inh -6, TPT1 inh -2 and Platelet DG rel 2.
`CCOc1ccc(-c2csc(/C(C#N)=C\c3ccc(O)c([N+](=O)[O-])c3)n2)cc1` gave SKKanGAS inh 101*, PHOSPHO1 block -13, Rtt109 HAT inh 3, WT yeast gro inh 31, TPT1 inh 5 and Platelet DG rel 13.

Screens as filed in PubChem.
